Sampled rows, rich in hits. Any-hit rate of the full collection: about 9.2%.
SMN2 splice up – enhancers of SMN2 splice variant expression; Potency, µM (top dose mostly 46.1 µM), for inactives: at the highest dose activity change, positive = activation, hits mostly activators; HEK293 SMN2-luciferase splicing reporter, luminescence, 30-36 h; 2.8% of 210,000 active; also: % of control where 0% means no effect; nearly all actives have a fitted effect of over 55% in size
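HEK293 cells carry an SMN2 […]–luciferase reporter in which exon 7 inclusion puts luciferase in frame. Cells were plated 10-12 h before compound addition, then incubated 30-36 h at 37C. ONE-Glo luminescence was read; sodium butyrate at 4.5 mM final served as control.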
FLuc counter – counter-screen for miR-21 project: firefly luciferase inhibitors or activators | purified FLuc, Km substrates, luminescence inhibition | Potency, µM (titrated, usually from 57.5 µM), without a hit: at the top dose activity change, negative = inhibition, actives largely listed as inhibitors | 6.9% of 360,000 active;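 also: plate controls were vehicle for no effect and reference inhibitor for full effect; nearly all actives have a fitted effect of over 55% in size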
Target sequence (P08659 whole entry, looked up): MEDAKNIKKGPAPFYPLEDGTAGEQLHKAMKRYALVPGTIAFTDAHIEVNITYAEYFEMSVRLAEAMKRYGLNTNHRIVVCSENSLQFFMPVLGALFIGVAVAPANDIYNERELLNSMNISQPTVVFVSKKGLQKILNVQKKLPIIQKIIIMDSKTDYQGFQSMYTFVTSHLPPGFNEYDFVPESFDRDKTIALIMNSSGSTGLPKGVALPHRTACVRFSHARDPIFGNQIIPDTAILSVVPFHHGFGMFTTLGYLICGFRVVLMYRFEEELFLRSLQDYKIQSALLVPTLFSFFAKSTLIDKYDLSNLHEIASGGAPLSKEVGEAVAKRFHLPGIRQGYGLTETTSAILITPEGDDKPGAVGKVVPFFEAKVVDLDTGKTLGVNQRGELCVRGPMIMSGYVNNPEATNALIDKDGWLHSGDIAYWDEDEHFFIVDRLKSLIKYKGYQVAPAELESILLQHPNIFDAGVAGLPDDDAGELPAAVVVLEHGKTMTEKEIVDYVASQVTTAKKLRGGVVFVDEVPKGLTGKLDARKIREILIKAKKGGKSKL
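Purified P. pyralis luciferase (10nM final) with 10uM D-luciferin and 10uM ATP (Km levels) in 50mM Tris acetate pH 7.5, 10mM Mg acetate, 0.01% Tween-20, 0.05% BSA; qHTS 6-point titration, ~60 µM downward; luminescence read.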
Rab9 prom act – activators of Rab9 promoter. Huh7 Rab9 promoter-luciferase reporter, luminescence, 24 h. 2.8% of 320,000 active. Potency, µM (doses to about 9.22 µM), without a hit: top-dose activation, negative = inhibition, usual class: activators; also: % of control where 0% means no effect; nearly all actives have a fitted effect of over 60% in size
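Quantitative HTS format; Huh7 Rab9-luciferase reporter cells (1500/well) receive compound 2 h post-plating, incubate 24 h at 37 °C, then get luciferase reagent for 10 min before luminescence reading.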
ELG1 DNA repair – blocks ELG1-dependent DNA repair in HEK293T cells; HEK293T ELG1-luciferase reporter, luminescence, 16 h; DNA damage induced by 5-fluorouridine; 2.3% of 330,000 active; Potency, µM (titrated, usually from 46.1 µM), for the others: top-dose activity change, negative = inhibition, actives largely listed as inhibitors; also: % is scaled to controls: 0 for no effect and ±100 for the full control effect; nearly all actives have a fitted effect of over 55% in size
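HEK293T cells expressing luciferase-tagged ELG1 (2,000/well) received 5-Fluorouridine plus compound or DMSO for 16 hr at 37 °C. Luciferase was read by ONE-Glo luminescence after 30 min at room temperature.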
NPC1 promoter act – activators of NPC1 promoter; 2.4% of 320,000 active; Huh7 NPC1 promoter luciferase reporter, 24 h; Potency, µM (titrated, usually from 9.22 µM), without a hit: at the top dose activation, hits mostly activators; AID 485313; also: % of control where 0% means no effect; nearly all actives have a fitted effect of over 60% in size
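Luciferase expression driven by the NPC1 promoter was measured in stably transfected Huh7 cells after a 24 h compound incubation, using a luciferase reagent and a luminescence read.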
ELG1 genotox – genotoxicity induction in ELG1-luciferase HEK293T cells; HEK293T ELG1-luciferase reporter, luminescence, 16 h; Potency, µM (highest dose often 46 µM), for inactives: at the highest dose activity change, positive = activation, hits mostly activators; 1.3% of 330,000 active; AID 504466; also: % of control where 0% means no effect; nearly all actives have a fitted effect of over 60% in size
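Screening used a luciferase reporter fused to human ELG1 in HEK293T cells. Luminescence was read on a CCD plate imager after 16 hr exposure and 30 min ONE-Glo incubation.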
An asterisk follows results filed as active; ? = inconclusive; / = not tested or not shown; [ ] = another dose, or the depositor's remark. Calls follow the shape of the dose curve; as a rule, active = well fitted curve in the direction sought with a large enough effect; inconclusive = small, poorly fitted or top-dose-only effect, or another doubt; inactive = no such curve, though single readings can be large; an effect the other way counts as inactive or inconclusive. Potency is read from the fitted curve at half-maximal effect.

SMILES	SMN2 splice up	FLuc counter	Rab9 prom act	ELG1 DNA repair	NPC1 promoter act	ELG1 genotox
Cc1nc2cc(NC(=O)CCS(=O)(=O)c3ccccc3)ccc2s1	10µM*	9.5µM*	1.4µM*	?	2µM*	?
Cc1ccc(OCC(=O)Nc2ccc3c(c2)OCO3)c([N+](=O)[O-])n1	20µM*	6µM*	?	?	?	?
COc1ccc(-c2nc(C#N)c(NCc3ccco3)o2)cc1	20µM*	13µM*	?	?	?	?
O=C(/C=C/c1ccccc1)Oc1cccc(C(=S)N2CCOCC2)c1	-33%	9.5µM*	-4%	15%	0%	2%
COc1cc(C(=O)OCc2cc(=O)n3nc(C(C)C)sc3n2)cc(OC)c1OC	/	0%	/	/	/	/
Cc1ccc2c(c1)nnn2C1CCN(C(=O)C23CC4CC(CC(C4)C2)C3)CC1	-61%	5%	-7%	23µM*	-1%	-4%
Cc1noc(-c2ccc(-c3noc(-c4ccc(F)cc4)n3)cc2)n1	/	-6%	/	/	/	/
COCCCNC(=S)N/N=C/c1cccc(OC)c1O	/	9.5µM*	-26%	?	10%	-3%
COc1ccc(N(C)S(=O)(=O)c2ccc3c(c2)CCN3C(=O)C2CC2)c(OC)c1	/	-2%	-2%	-23%	2%	-23%
CC1CCCN(C(=O)COC(=O)COc2ccc(Cl)cc2)C1 (stereo unspecified)	/	/	/	5%	/	1%
CCCn1nnc(NC(=O)c2ccc(Br)cc2)n1	14µM*	?	4µM*	?	?	9.2µM*
Cc1ccc(-c2cc(C(=O)OCC(=O)N(C)C3CCS(=O)(=O)C3)c3ccccc3n2)o1 (stereo unspecified)	54%	?	13%	?	11%	1%
Cc1nc2nc(SCC(=O)NC3CCC(C)CC3)nn2c(C)c1Cc1ccccc1 (stereo unspecified)	/	-12%	/	/	/	/
CCN(CC)c1ccc(NC(=O)c2ccco2)c(C)c1	-5%	-19%	1%	?	10%	?
Nc1nc(Nc2cccc(F)c2)nc2ccccc12	?	5.4µM*	2.2µM*	?	1.3µM*	?
CN(C)/C=N/c1ncc(C(=O)c2ccc(Cl)cc2)s1	10%	?	6%	?	28%	16µM*
CCOCCCNc1ccc(-c2ccccc2)nn1	14µM*	?	2.2µM*	?	?	13µM*
NC(=S)NCCC[C@H](N)C(=O)O	-2%	/	0%[46.1 µM]	/	10%[46.1 µM]	/
Cc1ccc(NC(=O)C(=O)NCC2CCCO2)cc1C (stereo unspecified)	11µM*	?	1.3µM*	?	2.8µM*	8.2µM*
CCOc1ccc(C(=O)Oc2c(Sc3ccccc3)c(C)nn2C(C)(C)C)cc1OCC	11%	0%	/	/	/	/
CCOC(=O)C(=O)NCC(c1cccnc1)N1CCN(c2ccccc2)CC1 (stereo unspecified)	/	-15%	/	/	/	/
CCCCOc1ccc(C2=NNC(=O)CC2)cc1	-7%[1.84 µM]	?	14%	?	12%	?
O=C(c1cc(-c2ccc(Br)cc2)on1)N1CCCCCC1	/	1.3µM*	0.63µM*	?	0.71µM*	16µM*
COCCSc1nnc(NC(=O)C(C)(C)C)s1	/	15µM*	?	?	?	17%
NC(=O)C1CCN(C(=O)c2cc3c(s2)CCCC3)CC1	/	-14%	1.4µM*	?	1.8µM*	15%
O=C(Cc1ccccc1Cl)Nc1cc(S(=O)(=O)N2CCOCC2)ccc1N1CCOCC1	/	-1%	1%	-13%	-1%	1%
CCOC(=O)N/N=C\c1ccc(C)s1	-16%[1.84 µM]	?	28%	?	14%	12%
Cc1nc(C)c(-c2csc(Nc3ccc(S(N)(=O)=O)cc3)n2)s1	/	-4%	-2%	?	-8%	3%
COc1ccc(/C=C/C(=O)Nc2sc(C)c(C)c2C(=O)O)cc1	1%	1.3µM*	/	/	/	/
COCCn1cnc2c(c1=O)c1nc3ccccc3nc1n2/N=C/c1cccc(OC)c1	/	-11%	-6%	21µM*	-14%	-3%
